CHX counter: counter-screen hit for Shiga toxin inhibitors, cycloheximide; AID 2314; max response, %; actives 12% (n = 300,000); cell reporter, cycloheximide protein synthesis inhibition counterscreen; in the data active = max response mostly above about 13%, no sharp cut-off; inactive = mostly below about 14%; note: read at 38.3 µM for the half of the compounds with a filed dose; 0% is about no effect
MARV entry inh: blocks Marburg virus binding to or entry into cells. Marburg virus pseudotyped entry inhibition, cell reporter. Potency, µM (highest dose often 37.8 µM), for the others: at the top dose activity change, negative = inhibition, actives largely listed as inhibitors. actives 1.8% (n = 300,000). AID 540276; calls by dose curve; tested in HEK293 cells; note: potency is the fitted concentration of half-maximal effect; % is set by controls: 0 for no effect and ±100 for the full control effect
Shiga inhibitor: inhibitors of Shiga toxin in Vero cells | inhibition, % at 38.7 µM | Vero cells, Shiga toxin protein synthesis inhibition reporter | actives 9.2% (n = 290,000) | AID 2315; in the data active = inhibition mostly above about 28%, no sharp cut-off; inactive = mostly below about 43%; note: 0% is about no effect
FMDV antiviral: antivirals against foot and mouth disease virus; FMDV antiviral cell-based qHTS; Potency, µM (series often up to 57.9 µM), inactives show top-dose activity change, negative = inhibition, usual class: inhibitors; actives 1.2% (n = 410,000); AID 1159524; calls by dose curve; tested in HEK293T cells; note: read-out not given here; potency is the fitted concentration of half-maximal effect; % is set by controls: 0 for no effect and ±100 for the full control effect; nearly all actives have a fitted effect of over 45% in size
HCV inh: blocks hepatitis C virus. Huh7.5.1 HCVcc-Cre infection, luciferase reporter, 44 h. Potency, µM (highest dose often 41.8 µM), without a hit: top-dose activity change, negative = inhibition, most hits filed as inhibitors. actives 3.4% (n = 340,000); active = well fitted inhibition curve with a large enough effect; inconclusive = small, poorly fitted or top-dose-only effect, or another doubt; inactive = no such curve, though single readings can be large or run the other way; note: potency is the fitted concentration of half-maximal effect; % is set by controls: 0 for no effect and ±100 for the full control effect
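1,000 cells/well; 4 h culture; + compound; + HCVcc-Cre (~0.5 moi); 44 h; luciferase substrate, RT 15 min; read 15 sec.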
Lassa entry inh: inhibitors of Lassa virus binding or cell entry; Lassa virus pseudotype entry inhibition, cell reporter; Potency, µM (series often up to 37.9 µM), for the others: top-dose activity change, negative = inhibition, usual class: inhibitors; actives 1.2% (n = 300,000); AID 540256; calls by dose curve; tested in HEK293 cells; note: potency is the fitted concentration of half-maximal effect; % is set by controls: 0 for no effect and ±100 for the full control effect; nearly all actives have a fitted effect of over 50% in size
Active calls of the source: *; ? = inconclusive; · = no result shown; + = active, no number; [ ] = dose if it differs, or a comment. In the library only some 13% were active in any assay of this set; here they are far more common.

SMILES | CHX counter | MARV entry inh | Shiga inhibitor | FMDV antiviral | HCV inh | Lassa entry inh
COc1ccc(-c2[nH]c(-c3cccc(OC)c3)nc2SCC(=O)NCc2ccco2)cc1 | 1 | 3% | 11 | -1% | 11µM* | ·
CN(C(=O)c1ccc2c(c1)OCO2)C1(C(=O)NC2CCCC2)CCCCC1 | -3 | -12% | 7 | 5% | 7% | 27%
CN(C)CC/C=C1/c2ccccc2Sc2c(O)cc(Cl)cc21 | -4 | ? | 20 | -6% | ? | -6%
CC(C)c1ccc(N=C2N=C(N)c3ccccc32)cc1 | 80* | ? | 118* | -25% | ? | ?
CCC(=O)Nc1ccc2nc(SCC(=O)N3CCOCC3)sc2c1 | 13 | 18%[46.1 µM] | 8 | 7% | 13% | 4%
Cc1cccc(NCC(=O)N/N=C\c2c[nH]c3ccccc23)c1 | 13 | ? | 2 | 16% | -16% | ?
Cc1ccc(-c2noc(C3CCCN(C(=O)c4cccc([N+](=O)[O-])c4)C3)n2)o1 (configuration not stated) | 39* | 12%[46.1 µM] | 85* | 23% | ? | -29%[46.1 µM]
Cc1ccc(NC(=O)CSc2nccn2Cc2ccco2)cc1Cl | · | · | · | 54% | · | 13%[46.1 µM]
COc1cccc(C2C3=C(CC(C)(C)CC3=O)Nc3cc(OC)c(OC)cc32)c1 (configuration not stated) | 5 | -2%[46.1 µM] | -17 | -10% | ? | 8%
CC1CCc2sc(C(=O)NNC(=S)NC3CC3)cc2C1 (configuration not stated) | 21* | 8%[46.1 µM] | 24 | 39% | 2% | 14%[46.1 µM]
Cc1ccc2c(CN(C)Cc3ccccc3)cc(=O)oc2c1 | · | · | · | 37% | · | ?
CC(C)NCC(O)Cn1c2c(c3ccccc31)CCc1c-2cnn1-c1ccccc1 (configuration not stated) | -9 | ? | -28 | ? | ? | 7.1µM*
CN(C)/C=C/C(=O)c1cnc(-c2ccccc2Cl)s1 | 45* | · | 87* | 93% | -15% | ·
C[C@@H]1C=C(C(=O)O)O[C@H](OCc2ccc(CO)cc2)C1 | -1 | · | -8 | 3% | 15% | ·
Cc1c(Nc2nc(-c3ccc(Cl)cc3)cs2)c(=O)n(-c2ccccc2)n1C | -3 | ? | -11 | ? | ? | 4%
O=C(c1ccc(-c2ccccc2)cc1)N1CCN(c2ncccn2)CC1 | 9 | -4%[46.1 µM] | 18 | 0% | 5% | -11%
CC(=O)N1CCCC(C)(C(=O)Nc2ccc3nc(C)ccc3c2)C1 (configuration not stated) | · | · | · | -18% | · | ·
Cc1ccc(C)c(CN2C(=O)c3ccccc3S(=O)(=O)c3ccc(C(=O)NCCc4ccc(Cl)cc4)cc32)c1 | · | ? | · | -6% | · | 7%[46.1 µM]
Nc1nonc1-c1nc2ccccc2n1CC(=O)Nc1ccccc1 | -2 | ? | -1 | -2% | ? | -12%
CCc1ccc(OCCCC(=O)NCc2ccccc2)cc1 | -2 | ? | 13 | -3% | ? | ?
CCOC(=O)c1ccc(NC(=O)Nc2ccc(F)cc2)cc1 | 21* | 23% | 30 | 21% | ? | ?
Cc1ccc(Cl)cc1NC(=O)c1ccc(Cn2cc(Cl)cn2)cc1 | 2 | ? | -6 | -6% | ? | ?
COc1cccc(Cn2c(NCc3ccc(C)cc3)nc3c2c(=O)n(C)c(=O)n3C)c1 | · | 3%[46.1 µM] | · | -21% | · | -6%[46.1 µM]
CC(=O)c1ccc(-c2ccc(C(=O)N3CCN(c4ccc(F)cc4)CC3)o2)cc1 | 21* | · | 19 | -27% | ? | ·
COc1ccc(CNC(=O)/C=C/c2cc([N+](=O)[O-])ccc2OC(F)F)cc1OC | -3 | -5% | -3 | -31% | ? | 6%
SMILES | CHX counter | MARV entry inh | Shiga inhibitor | FMDV antiviral | HCV inh | Lassa entry inh
CCN(c1ccccc1)S(=O)(=O)c1ccc(Cl)c(NC(=O)CN(C)Cc2cccc(F)c2)c1 | · | ? | · | -20% | 8.9µM* | ?
Cc1ccc2nc(C(F)(F)F)c(C#N)c(N)c2c1 | -1 | -20% | 1 | -26% | 25µM* | 0%
COc1ccc(-c2[nH]ncc2N=Nc2ccccc2)cc1 | 20 | ? | 33 | -22% | ? | ?
Cn1c(SCc2cccc(F)c2)nnc1-c1ccccn1 | 36* | 4% | 58* | 65% | -2% | ?
CC(C)c1ccc(/C=N/NC(=O)c2c(Cl)cnn2C)cc1 | 46* | ? | + | 0% | ? | ?
Cc1ccc(-c2cc3c(n2-c2ccc(C)cc2)CC(C)(C)CC3=O)cc1 | · | -1%[46.1 µM] | · | 0% | · | 21%[46.1 µM]
CCCCCCCCC1=NCCc2c1[nH]c1ccccc21 | -5 | ? | 2 | -23% | ? | ?
O=C(N/N=C/c1cccc(C(F)(F)F)c1)c1ccccc1O | 30* | 3% | 121* | -25% | 15% | ?
CC(Oc1ccc(Br)cc1)C(=O)O/N=C(\N)c1ccncc1 (configuration not stated) | -4 | -8% | 8 | -27% | ? | ?
O=C(NC1CCCCCCC1)c1cc(-c2ccccn2)nc2ccccc12 | 9 | 19%[46.1 µM] | -19 | -5% | -2% | 2%
COc1cc(C(=O)NC(=S)Nc2cccc(-c3cc4ccccc4oc3=O)c2)cc(OC)c1OC | -4 | ? | -10 | -24% | ? | ?
O=C(NO)c1ccccc1O | -3 | -3% | 14 | -23% | -1%[8.37 µM] | 10%
Cc1ccc(NC(=O)c2ccc3c(c2)N(CC(=O)N2CCCCC2)C(=O)C(C)(C)O3)cc1 | 3 | 0% | -14 | -24% | 5.6µM* | 5%
Cc1nc(SCC(=O)NCc2ccc(F)cc2)c2c(=O)n(C)c(=O)n(C)c2n1 | -2 | · | 12 | -17% | ? | ·
CCOC(=O)c1ccc(Nc2nnc(C)c3ccccc23)cc1 | 20* | ? | 56* | 8% | -13% | ?
COc1ccc(CN2CCCN(S(=O)(=O)c3ccc(Br)cc3)CC2)cc1 | -1 | ? | 41 | -29% | ? | ?
Cc1cccc(/C=C/C(=O)c2ccc(N3CCOCC3)cc2)c1 | 14* | 16% | 45* | · | 8% | 3%
COC(=O)c1cnc(SCc2ccc(C)cc2)n1C | 32* | -21%[46.1 µM] | 44 | 18% | 0% | -2%
COc1ccccc1/C=C/C(=O)NCC(=O)N/N=C(/C)c1ccc(Cl)cc1 | 1 | · | -3 | -14% | -7% | ·
CCOC(=O)N1CCN(CC(O)COc2ccccc2[N+](=O)[O-])CC1 (configuration not stated) | 11* | · | 18 | 5% | 6% | ·
c1ccc(Oc2cc(-n3cccn3)ncn2)cc1 | 54* | ? | 74* | 13% | 6% | 5%
COc1ccc2[nH]c3c(Cl)ncnc3c2c1 | 1 | ? | -14 | -20% | ? | -23%
O=C(N/N=C\c1c[nH]c2ccccc12)c1ccc(O)cc1 | 39* | ? | 63* | 1% | -10% | 29%[46.1 µM]
CN(C)c1oc(/C=C/c2ccccc2)nc1C#N | 44* | ? | 48* | 8% | -13% | -23%
COCCN1CC(CNC(=O)c2cc(COc3ccccc3SC)on2)CC1=O (configuration not stated) | 12* | 18% | 20 | 13% | 5% | 12%
COc1ccc2nc(-c3ccccn3)[nH]c2c1 | 36* | · | 59* | 30% | 6% | ·
